Compound activity from PubChem.
TDP-43 yeast inh = qHTS of TDP-43 Inhibitors; 410,000 compounds, 1.8% hits; Potency, µM (titrated, usually from 46.1 µM), hits mostly activators; AID 652104, 2013; TDP-43 expressing yeast growth rescue, BacTiter-Glo, 24 h; also: nearly all actives have a fitted effect of over 50% in size
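Growth rescue of TDP-43-toxic yeast measured as ATP luminescence (BacTiter-Glo). Cells grown to mid-log in raffinose, induced in galactose at OD600=0.02, exposed to compound 24 hr at 30 deg C.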
FUS suppressor = qHTS for Suppressors of FUS Proteinopathy: Primary screen using FUS-linked yeast assay; S. cerevisiae FUS-expressing, growth rescue, OD600, 24 h; Potency, µM (series often up to 76.6 µM), usual class: activators; 390,000 compounds, 0.24% hits; also: nearly all actives have a fitted effect of over 55% in size
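FUS-expressing yeast, raffinose-pregrown, induced in 2% galactose minimal medium at OD 0.005; compounds in a dilution series, 24hr at 30C. Growth restoration read as absorbance at 600 nm. CP55940 positive control, DMSO negative.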
Abeta rescue = qHTS for compounds that reverse cellular toxicity of Amyloid beta (A-beta) peptide in yeast: Primary Screen | 410,000 compounds, 0.063% hits | yeast expressing A-beta42, growth rescue, OD600, 48 h; response scale: 0% DMSO, 100% iron-clioquinol control | AID 1347071, 2019 | Potency, µM (doses to about 46.1 µM), hits mostly activators; also: nearly all actives have a fitted effect of over 55% in size
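Growth rescue measured by 600 nm absorbance after 48 h yeast culture at 30 C with compound. Values normalized between DMSO and an equimolar ferric chloride plus clioquinol control.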
aSyn yeast inh = qHTS of alpha-syn Inhibitors | Yeast expressing alpha-synuclein, growth rescue, BacTiter-Glo, 24 h | Potency, µM (titrated, usually from 46.1 µM), hits mostly activators | 370,000 compounds, 0.14% hits | AID 652106, 2013; also: nearly all actives have a fitted effect of over 65% in size
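Galactose-induced alpha-syn yeast (OD600=0.02, raffinose-pregrown) + pinned cpd, 24 hr, 30 deg C; growth by BacTiter-Glo luminescence. Growth restoration scores as activation.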
A number is an active result; n = inactive; u = inconclusive; x = no result shown; [ ] = dose if it differs, or a comment. Shown are actives, neighbours in structure and some others; about 2.1% of the full set was active somewhere. Calls follow the shape of the dose curve; as a rule, active = well fitted curve in the direction sought with a large enough effect; inconclusive = small, poorly fitted or top-dose-only effect, or another doubt; inactive = no such curve, though single readings can be large; an effect the other way counts as inactive or inconclusive.

SMILES	TDP-43 yeast inh	FUS suppressor	Abeta rescue	aSyn yeast inh
CCNC(=O)Nc1cc(OC)c(OC)cc1C(=O)O	n	n	n	n
COc1ccc2nc3oc(C(=O)N4CCCCC4)cc3cc2c1	u	n	n	n
COc1ccc(OCC(=O)Nc2ccccc2N2CCN(C)CC2)cc1	n	n	n	n
CCCCCCC(=O)N1C/C=C\C(c2ccc(OC)cc2)N(Cc2ccc(F)cc2)C(=O)C1 (configuration not stated)	28µM	u	n	n
O=C1C(=Cc2ccccn2)CCc2ccccc21	18µM	n	n	n
COC(=O)CN(c1cccc(OC)c1)S(C)(=O)=O	n	n	n	n
O=C(c1ccc(Cl)cc1Cl)N1CCSCC1	n	n	n	n
COc1ccc(-c2cncnc2-c2ccc(OC)cc2O)cc1	n	n	n	n
c1ccc(-c2nnc(CN3CCN(c4ccccc4)CC3)o2)cc1	n	n	n	n
NS(=O)(=O)c1cc(C(=O)OC2CCOC2=O)ccc1Cl (configuration not stated)	n	n	n	n
Cc1cc(NC(=O)CSc2cc(Cl)ccc2Cl)n(-c2ccccc2)n1	12.6µM	n	n	n
Cc1cc(C)c(N=C2SCC(=O)N2Cc2ccco2)c(C)c1	n	n	n	n
O=C(CCc1ccccn1)N1CCCC(CNS(=O)(=O)c2cccs2)C1 (configuration not stated)	n	n	n	n
COc1cc(C(=O)N2CCc3c([nH]c4ccccc34)C2c2ccccc2)cc(OC)c1OC (configuration not stated)	n	u	n	x
COC(=O)C1=C(C)N(Cc2ccccc2)C(=S)N[C@H]1c1ccccc1	13µM	n	n	n
CCN(C(=O)C1CCCN(c2ncnc3c2nc2n3CCCCC2)C1)c1cccc(Cl)c1 (configuration not stated)	25.1µM	u	n	n
O=C(Nc1ccccc1Cl)C1C(c2ccccc2)C1(Cl)Cl (configuration not stated)	13µM	n	n	n
COc1ccccc1NC(=O)COc1cccnc1[N+](=O)[O-]	7.9µM	n	n	n
CCCn1ccc2c(OCC(=O)Nc3ccc(F)cc3F)cccc2c1=O	22µM	n	n	x
O=C(Cc1ccc(OCCC2CCCCC2)cc1)NO	x	x	x	5.6µM
C#CCOCCOCCOCCNc1nc(N2CCN(C(=O)CCCCCCCCCCNC(=O)[C@H](CCCCN)n3cc(CCO)nn3)CC2)nc(N2CCN(C(=O)CCCCCCCCCCNC(=O)[C@H](CCCCN)n3cc(C[C@@H](C)CC)nn3)CC2)n1	n	u	n	n
COc1ccc(-c2oc3ccccc3c2C(=O)Oc2ccccc2)cc1	3.55µM	n	n	n
COC(=O)c1ccc(C2Nc3c(C)cccc3-c3cc(C)nn32)cc1 (configuration not stated)	13µM	u	n	x
COc1ccc(OC)c(/C=C/c2c([N+](=O)[O-])c(=O)n(C)c(=O)n2C)c1	n	n	n	n
Cc1ccc(C(=O)OCc2cc(=O)n3c(C)csc3n2)s1	22µM	n	n	n
SMILES	TDP-43 yeast inh	FUS suppressor	Abeta rescue	aSyn yeast inh
CC(CNC(=O)c1cc(-c2ccccc2)n[nH]1)c1ccccc1 (configuration not stated)	35µM	n	n	x
Cc1cccc(/C(N)=N/OC(=O)Cc2cccs2)c1	u	n	n	n
O=C(COC(=O)c1ccc2ncsc2c1)NCc1ccccc1Cl	20µM	n	n	n
O=C1[C@@H]2[C@@H](CN3CN(c4ccccc4)N=C(c4ccccc4)[C@@]23c2ccccc2)C(=O)N1c1ccccc1	u	x	n	n
O=C1N2CCCc3cccc(c32)C12Nc1ccccc1S2 (configuration not stated)	20µM	x	n	u
Cc1nc(-c2ccccn2)nc(SCC(=O)c2ccc(F)cc2)c1Cl	11µM	n	n	u
COc1ccc2c(CC(=O)OCC(=O)N(C)c3c(N)n(Cc4ccccc4)c(=O)[nH]c3=O)coc2c1	n	x	n	n
C#CCNC(=O)C[C@@H]1C(=O)N(Cc2ccc(OC)cc2)C2=CCN(C(=O)OC(C)(C)C)C[C@]21C(=O)OCC	x	n	x	x
COc1ccccc1N1CCN(C(=O)C2c3ccccc3Oc3ccccc32)CC1	u	n	n	20µM
CC(C)C[C@H](N)c1nnc(SCC(=O)Nc2ccc(Br)cc2)o1	n	n	n	n
COC(=O)[C@@]12C[C@@H](CC(=O)NCc3cccc(C(F)(F)F)c3)C(=O)N(Cc3ccc4c(c3)OCO4)C1=CCC(C)(C)C2	n	u	n	n
CCc1ccc(OCC(=O)Nc2ccncc2)c(Br)c1	n	n	n	n
COc1ccc(CN2CCN(C(C)C(=O)NC(C)c3ccc(F)cc3)CC2)cc1F (configuration not stated)	n	n	n	n
COc1ccccc1C(=O)N1CCN(c2nc3cc(C)c(C)cc3cc2C#N)CC1	u	u	n	n
CCCCc1ccc(NC(=S)N2CCCC2)cc1	n	n	11.2µM	n
N#Cc1c([N+](=O)[O-])cc([N+](=O)[O-])cc1S(=O)(=O)Cc1ccccc1	11µM	x	n	n
O=C(CSc1nnnn1C1CCCC1)NCc1ccccc1	n	n	n	n
O=C(CSc1c[nH]c2ccccc12)N1CCCc2ccccc21	22.4µM	n	n	n
CCc1ccc(-c2ccc(C(=O)Oc3ccc(Br)cc3)cc2)nc1	u	n	n	x
Nc1nc(-c2cccs2)c(-c2cccs2)s1	15.8µM	n	n	n
CCOc1ccc(C(=O)NCCc2sc(-c3ccc(OC)c(OC)c3)nc2C)cc1	16µM	n	n	n
COCC(=O)NNC(=O)Cc1ccc(Cl)cc1	n	n	n	n
Cc1ccc(NC(=O)COC(=O)c2cc(Cl)ccc2[N+](=O)[O-])cc1	18µM	x	n	n
CC1(C)CC(=O)CC(=NCC(=O)O)C1	n	n	n	n
CCOc1ccccc1NC(C)C(=O)Nc1cc(C(F)(F)F)ccc1N1CCOCC1 (configuration not stated)	13µM	x	n	n
SMILES	TDP-43 yeast inh	FUS suppressor	Abeta rescue	aSyn yeast inh
N/C(=N\OC(=O)CCC1CCCC1)c1ccc([N+](=O)[O-])cc1	20µM	n	n	n
CC(=O)N1CCc2c(sc3c2c(=O)n(Cc2ccccc2)c(=O)n3Cc2ccccc2Cl)C1	16µM	n	n	x
Cc1ccc(C(C)NC(=S)NCc2ccc(F)cc2)cc1C (configuration not stated)	n	n	14µM	n
O=C(/C=C/c1ccnc2ccccc12)c1cccs1	3.5µM	n	n	n
C=CCn1cnc2c(nnn2-c2cc(C)cc(C)c2)c1=O	11.2µM	n	n	n
Cc1cc(C)cc(NC(=O)C(Cc2ccccc2)NS(=O)(=O)c2ccc3c(c2)c(=O)n(C)c(=O)n3C)c1 (configuration not stated)	n	n	n	x
COc1ccccc1CNc1ncnc2c1cnn2-c1ccc(C)cc1	35µM	n	n	x
COc1cccc(N2CCN(c3ccc(S(=O)(=O)N4CCCC4)cc3)CC2)c1	n	n	n	n
COc1cc(/C=C/c2nc(-c3ccccc3O)n[nH]2)cc(OC)c1OC	15.8µM	x	n	n
Cc1ccc2nsnc2c1S(=O)(=O)NCc1cccnc1	n	n	n	n
O=C(CSc1ccc([N+](=O)[O-])cn1)Nc1cc(C(F)(F)F)ccc1N1CCOCC1	20µM	x	n	n
CC(C(=O)Nc1cccc(C#N)c1)n1nc(-c2ccccc2)c2c(c1=O)CCCC2 (configuration not stated)	n	u	n	x
COc1ccc(OC)c(CNC(=O)CSc2c3c(nc4cc(Cl)ccc24)CCCC3)c1	n	n	n	x
C/C(=N\OC(=O)NC1CCCCC1)c1sc(-c2ccccc2)nc1C	20µM	n	n	x
